About 83,000 compounds went through this panel and 20% of them were active in at least one assay; those are over-represented in the sample as a whole.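 Single-dose data. Exposure time 48 hours. Values below 10 considered active.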 A number with no mark means an inactive call. The source made the active and inactive calls.
What follows are molecules tested on MDA-MB-468 breast (assay: NCI-60 one-dose screen, 48 h (100 = growth as untreated, 0 = no growth, -100 = all killed)). Conditions: 10 µM unless noted.

| SMILES | growth |
| --- | --- |
| C/C(CC(C)C)=N/NC(N)=S | 7.03% (active) |
| O=C(Nc1ccc(F)cc1)Nc1ccc(Cl)c([N+](=O)[O-])c1 | -3.78% (active) |
| O=C1/C(=C/c2ccc(O)cc2O)N=C2SCCCN12 | 96.1% |
| Cc1cccc(C[C@H](NC(=O)Nc2ccc(Cl)cc2F)C(=O)N[C@@H]2C(=O)N3C[C@H](O)C[C@H]3C(=O)N3CCN(C)C[C@H]3C(=O)N[C@@H](C)C(=O)N3C[C@H](C)C[C@H]3C(=O)O[C@H]2C)c1 | 15.7% |
| C/C(Cc1ccc(Cl)cc1)=C(\c1ccc(OCCN2CCCCCC2)cc1)c1ccc(OC(=O)Cc2ccccc2)cc1 | 69% |
| COc1ccc(-c2nc(SCC(C)C)nc(Nc3ccccc3)c2C#N)cc1 | 80.7% |
| O=Cc1[nH]c(Sc2ccccc2)c2ccccc12 | 47.7% |
| COc1ccc(-c2csc(NC(=O)Nc3nc(-c4ccc(OC)cc4)cs3)n2)cc1 | 47.3% |
| O=c1[nH]c2ccccc2n1C1CCN(CCOc2ccccc2)CC1 | 78.9% |
| Nc1ccccc1NC(=O)c1ccc(-n2nc(-c3ccccc3)c3ccccc32)cc1 | 94.5% |
| S=c1[nH]nc(Cn2c3ccccc3c3ccncc32)o1 | 115% |
| CN(C)c1ccc(C(c2ccccc2)c2ccc(N(C)C)cc2)cc1 | 103% |
| Cn1cc(C(=O)c2nc(-c3c[nH]c4ccc(Br)cc34)no2)c2cc(Br)ccc21 | 66.1% |
| Nc1ccc2c3c(cccc13)-c1ccccc1-2 | 88.6% |
| C=C1c2c(C)nn(-c3ccc(NC(C)=O)cc3)c2N(C)C23CC1C1(C)c4c(C)nn(-c5ccc(NC(C)=O)cc5)c4N(C)C(C)(CC12)C3 (stereo not given) | 14.5% |
| C=C1CCC2C3(C)COC(c4ccccc4)OC3CCC2(C)C1/C=C/C1=CCOC1=O (stereo not given) | 29.5% |
| Fc1cc(C(F)(F)F)ccc1-c1cncnc1NC1CCCCCC1 | 82.4% |
| COc1ccc(C2CC(c3cc(OC)c(OC)c(OC)c3)=NN2c2ccc(S(N)(=O)=O)cc2)cc1 (stereo not given) | 71% |
| Clc1ccc(OCc2nc(-c3ccccc3)n[nH]2)c(Cl)c1 | 99.1% |
| O=C1Nc2ccc(Cl)cc2/C1=C/c1ccc(OCC(=O)c2ccc(Br)cc2)cc1 | 111% |

| SMILES | growth |
| --- | --- |
| COc1ccc2sc3c(NCCCN(C)C)nc4ccccc4c3c(=O)c2c1 | 36.2% |
| CCC(CC)n1c(=O)c(SC2=NC3C(NN2)N(CC)C(=O)N3CC)c(C(=O)O)c2ccccc21 (stereo not given) | 23% |
| N#CC1=C(/N=C/c2ccccc2)Oc2c(ccc3ccccc23)C1c1ccc([N+](=O)[O-])cc1 (stereo not given) | 102% |
| COc1cnc2c(c1)C(=O)c1c-2n(CCCN2CCC(N)CC2)c(=O)c2cc([N+](=O)[O-])ccc12 | 74% |
| COC(=O)/C=C/c1cc(OC(C)=O)c2c(c1)[C@@H](C(=O)OC)[C@H](c1ccc(OC(C)=O)c(OC(C)=O)c1)O2 | -1.27% (active) |
| O=C(Cn1cc(-c2ccccc2)nn1)Nc1nc(-c2ccc(Cl)cc2)cs1 | 92.6% |
| CNC(=O)c1cc(N2CCc3cc(NC(=O)Nc4ccc(N5CCN(C)CC5)c(C(F)(F)F)c4)ccc32)ccn1 | 77.9% |
| Cn1cc(-c2nc(N)nnc2-c2c[nH]c3ccc(Br)cc23)c2cc(Br)ccc21 | 6.33% (active) |
| COc1ccc(C(=O)N2c3ccccc3Sc3ccccc32)c(F)c1 | -13.7% (active) |
| C#CC[C@@H]1C[C@]2(C)[C@H]3CC[C@@H]4[C@H]5C(C(=C)C)CC[C@]5(C(=O)NCCCCCCCCN)CC[C@@]4(C)[C@]3(C)CC[C@H]2C(C)(C)[C@H]1OC(C)=O (stereo not given in full) | 105% |
| CNC(=O)c1cc(Oc2ccc3c(c2)sc2nc(-c4cc(C(F)(F)F)cc(C(F)(F)F)c4)cn23)ccn1 | 4.64% (active) |
| Nc1nc(-c2cc3c(cc2Cl)NC(=O)/C3=C/c2ccccc2)cs1 | 33.7% |
| COc1ccc(CNC(=O)C(=O)[C@H](Cc2ccccc2)NC(=O)c2[nH]c3ccccc3c(=O)c2C)cc1 | 98.4% |
| C=C(CBr)[C@@H]1CC[C@]2(C(=O)O)CC[C@]3(C)[C@H](CC[C@@H]4[C@@]5(C)CCC(=O)C(C)(C)[C@@H]5CC[C@]43C)[C@@H]12 | 40.3% |
| CNC(=O)c1ccccc1Sc1ccc2c(/C=C/c3ccccn3)n[nH]c2c1 | 28% |
| CCN1C(=O)N(CC)C2C1NC(=S)N2/N=C/c1ccc(C(F)(F)F)cc1 (stereo not given) | 49.4% |
| C[C@@H]1C=C2C(=O)O[C@@H]3CC[C@H](C1)[C@]23O | 11.4% |
| COc1cc(-c2cc3ncccc3c3[nH]c(=O)c4cccnc4c23)cc(OC)c1OC | -10.5% (active) |
| C#CC(F)(F)[C@]1(O)CC[C@H]2[C@@H]3CCC4=CC(=O)CCC4=C3[C@@H](c3ccc(C4CC4)cc3)C[C@@]21C | 33.8% |
| CN(C)c1ncc(/C=C2\SC(=S)N(Cc3ccccc3Cl)C2=O)s1 | 95.6% |

Source: PubChem BioAssay (NCI)
